Rows were chosen to be rich in hits. Some 4.2% of all compounds tested hit in one or more screens of this group.
DAX1 StAR inh = blocks DAX1 repression of SF-1 activated StAR promoter; inhibition, % at 6.8 µM; HEK293T StAR-luciferase reporter, SF-1/DAX-1 repression relief; 1.1% of 370,000 active;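 active = inhibition above the mean over all tested compounds plus 3 SD, cut at about 3.6% in these data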;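 note: 0% = DAX-1 cells with DMSO and 100% = cells lacking DAX-1 with DMSO; higher inhibition means more luminescence from relief of DAX-1 repression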
ssDAF-12 act = activates DAF-12 receptor from parasite S. stercoralis | HEK293 ssDAF-12/GRIP1 lit1-tk-luc reporter, luminescence; % of 3 µM dafachronic acid response | activation, % at 6.8 µM | 1% of 370,000 active | AID 652126;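 active = activation above the mean over all tested compounds plus 3 SD, cut at about 0.9% in these data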;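 note: 0% = DMSO-only wells and 100% = 3 µM delta7-dafachronic acid wells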
hgDAF12 agonist = activates the H. glycines DAF-12 receptor ligand-binding domain; 1.8% of 370,000 active; activation, % at 6.8 µM; HEK293 GAL4-hgDAF12 UAS-luciferase reporter, agonist luminescence; normalized to butyrate control;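 active = activation above a cutoff set at the mean of all screened compounds plus 3 SD, cut at about 10% in these data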;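 note: 0% = DMSO wells and 100% = sodium butyrate wells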
esBAF inh = SWI/SNF esBAF complex inhibition. mouse ES cells, Bmi1-luciferase knock-in reporter, 24 h; 100% = twice the neutral-well signal. reporter increase, % at 12.5 µM. 2% of 350,000 active; in the data active = activation above about 40%;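 note: 0% = median of the plate's neutral control wells and 100% = double that signal; a rise in the Bmi1 reporter signal indicates esBAF inhibition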
hcDAF-12 act = activators of H. contortus DAF-12 nuclear receptor | activation, % at 6.8 µM | AID 652067 | HEK293 hcDAF-12 lit1-tk-luc reporter, luminescence; 0% DMSO, 100% Δ7-dafachronic acid | 1.4% of 370,000 active;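 active = activation above the mean of all tested compounds plus 3 SD, cut at about 5.5% in these data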;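 note: 100% = response to 3 µM Δ7-dafachronic acid high control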
Wnt bcat act = Wnt/beta-catenin pathway activation. Wnt/beta-catenin reporter cell assay, activator, plate reader. activation, % at 9.35 µM. 1.2% of 300,000 active. AID 743398; in the data active = activation above about 30%, passing the limit was not always enough;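 note: 0% = neutral control wells and 100% = positive control wells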
DAX1 conf = confirmation of human DAX1 (NR0B1) inhibitors | 87% of 2,400 active | inhibition, % at 6.8 µM | HEK293T StAR-promoter luciferase reporter, SF-1/DAX-1 repression | shares compounds with DAX1 StAR inh;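 active = inhibition above the average of every tested compound plus 3 SD, cut at about 3.8% in these data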;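 note: 0% = DAX-1 cells with DMSO and 100% = no DAX-1 control cells with DMSO; active compounds raise luminescence by relieving repression of the StAR reporter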
SF1 AF2mut Luc = counter-screen for DAX1 inhibitors: nonselective inhibitors with SF-1 AF2 mutant. HEK293 StAR-luciferase, luminescence. inhibition, % at 6.8 µM. shares compounds with DAX1 StAR inh. 78% of 2,400 active. AID 652136;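 active = inhibition above the mean of all tested compounds plus 3 SD, cut at about 3% in these data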;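 note: 0% = DAX-1 transfected cells with DMSO and 100% = cells without DAX-1 with DMSO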
LXRb hcDAF ctr = counter-screen for hcDAF-12 agonists: agonists of human LXR-beta. AID 743027. 3,400 tested, under 10 active. HEK293 Gal4-LXR tk-luc reporter, luminescence, 24 h; normalized: DMSO 0%, positive control 100%. activation, % at 6.8 µM. shares compounds with hcDAF-12 act;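 active = mean percent activation of the reporter above a cutoff set as the average over tested compounds plus their standard deviation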
Target sequence (P55055 whole entry, looked up, the tested form may be a part): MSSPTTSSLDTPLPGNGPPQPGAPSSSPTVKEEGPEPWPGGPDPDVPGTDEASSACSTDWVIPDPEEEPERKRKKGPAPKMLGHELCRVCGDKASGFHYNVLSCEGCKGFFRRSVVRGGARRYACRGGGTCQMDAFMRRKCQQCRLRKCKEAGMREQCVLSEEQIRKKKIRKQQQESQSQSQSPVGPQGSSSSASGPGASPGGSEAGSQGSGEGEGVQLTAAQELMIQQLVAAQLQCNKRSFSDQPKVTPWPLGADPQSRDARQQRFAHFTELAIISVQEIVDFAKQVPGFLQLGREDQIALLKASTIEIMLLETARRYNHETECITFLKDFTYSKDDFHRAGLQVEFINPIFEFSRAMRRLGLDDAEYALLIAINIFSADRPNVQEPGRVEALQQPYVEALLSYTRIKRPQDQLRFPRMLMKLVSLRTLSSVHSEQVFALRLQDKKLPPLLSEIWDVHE
hcDAF12 conf = hcDAF-12 agonism, confirmation assay | 61% of 3,400 active | AID 743032 | shares compounds with hcDAF-12 act | activation, % at 6.8 µM | HEK293 hcDAF-12 lit1-tk-luc reporter, luminescence; % of Δ7-dafachronic acid response;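 active = mean activation across triplicate tests above the threshold derived from the earlier primary screen, cut at about 5.5% in these data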;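 note: 0% = DMSO only wells and 100% = 3 µM Δ7-dafachronic acid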
Active calls of the source: *; x = no result given.

SMILES | DAX1 StAR inh | ssDAF-12 act | hgDAF12 agonist | esBAF inh | hcDAF-12 act | Wnt bcat act | DAX1 conf | SF1 AF2mut Luc | LXRb hcDAF ctr | hcDAF12 conf
O=c1oc2ccccc2cc1-c1nc2c(s1)CCCC2 | 5.0* | 1 | 12* | -61 | 10* | -7 | 5.2* | -1 | 1 | 14*
COc1cc(F)ccc1-c1csc(C(NC(C)=O)c2ccccc2)n1 (configuration not stated) | 3 | 0 | 3 | -5 | -1 | -4 | x | x | x | x
O=C(Nc1ccc2c(c1)CCC2)c1ccc(F)cc1 | 5.7* | 1 | 20* | -17 | 6.7* | 18 | 13* | 5.4* | 2 | 6.6*
CC(C)c1ccc(-n2nc3ccc(N)cc3n2)cc1 | 5.1* | 2.2* | 15* | -45 | 9.8* | 38* | 14* | 7.8* | 2 | 18*
CN(C)/C=N/C(=S)Nc1ccc(Cl)cc1Cl | 1 | -1 | 9 | x | -1 | 9 | x | x | x | x
COc1ccc(NC(=O)Nc2cc(C)ccn2)cc1 | 5.0* | 1 | 19* | -67 | 7.3* | 44* | 17* | 8.2* | 2 | 8.9*
CC(/C=N/NC(=O)c1cccs1)=C\c1ccccc1 | 7.0* | 1.4* | 16* | 38 | 6.8* | 10 | 18* | 7.8* | 2 | 7.2*
C(=Cc1nc2ccccc2o1)c1ccc2c(c1)OCO2 | 13* | 0 | 14* | -68 | 8.1* | 26 | 6.3* | 0 | 1 | 8.9*
CN(C)c1ccc(/C=N/NC(=O)c2ccco2)cc1 | 4.6* | 1.2* | 14* | -5 | 10* | 42* | 14* | 7.1* | 1 | 5
Cc1cccc(/C=N/Nc2nncc3ccccc23)c1 | 14* | 1 | 18* | -11 | 12* | 6 | 12* | 4.9* | 2 | 12*
C#CCn1c(=NC(=O)CN2C(=O)CCC2=O)sc2cccc(OC)c21 | 0 | -1 | 0 | -1 | -1 | 1 | x | x | x | x
O=C(NCc1ccc(Cl)cc1)Nc1ccc(F)cc1 | 1 | -1 | 3 | 21 | 0 | 4 | x | x | x | x
O=C(N[C@@H]1CC[C@@H](CCn2cc(-c3ccccn3)nn2)O[C@H]1CO)c1ccncc1 | x | x | x | 4 | x | x | x | x | x | x
CCOc1ccc(NC(=O)Nc2ccc3c(c2)nc(C)n3C)cc1 | -1 | -1 | 4 | 4 | -2 | 12 | x | x | x | x
O=C(C[C@H]1CC[C@@H]2[C@H](COC[C@@H](O)CN2S(=O)(=O)c2ccc(Oc3ccccc3)cc2)O1)Nc1ccccc1 | x | x | x | 0 | x | x | x | x | x | x
C[C@H]1CN([C@@H](C)CO)C(=O)Cc2cc(NS(=O)(=O)c3ccccc3)ccc2O[C@H]1CN(C)Cc1ccccc1 | x | x | x | 1 | x | x | x | x | x | x
O=C(Nc1ccccn1)c1sc2cccc(F)c2c1Cl | 8.4* | 1.1* | 19* | -40 | 14* | 10 | 8.5* | 3 | 2 | 18*
CCCC#Cc1ccc2c(c1)O[C@@H](CN(C)CC1CCOCC1)[C@@H](C)CN([C@@H](C)CO)S2(=O)=O | x | x | x | 0 | x | x | x | x | x | x
O=C(C[C@@H]1CC[C@H]2[C@@H](COC[C@@H](O)CN2C(=O)c2cccnc2)O1)NCC1CC1 | x | x | x | -4 | x | x | x | x | x | x
CNC[C@@H]1Oc2ncc(/C=C/c3ccccc3)cc2C(=O)N([C@H](C)CO)C[C@H]1C | x | x | x | -1 | x | x | x | x | x | x
CO[C@@H]1CN(C)C(=O)c2ccc(NC(=O)Nc3ccccc3F)cc2OC[C@H](C)N(C(C)=O)C[C@H]1C | x | x | x | 6 | x | x | x | x | x | x

Assay outcomes (PubChem BioAssay)
